Results on 37 compounds are retold here after PubChem BioAssay (Tox21).

Each structure is given as a SMILES string. Records with an inconclusive call do not appear. Activity calls are given as the source filed them. Unless noted, calls follow the shape of the dose curve; as a rule, active = well fitted cell-killing curve with a large enough effect in the repeat runs; inconclusive = weak or mixed curves; inactive = no such curve, though single readings can be large or run the other way.
% is scaled to controls: 0 for no effect and ±100 for the full control effect.

Chain of Peroxisome proliferator-activated receptor delta (Homo sapiens) (Q03181 whole entry, looked up): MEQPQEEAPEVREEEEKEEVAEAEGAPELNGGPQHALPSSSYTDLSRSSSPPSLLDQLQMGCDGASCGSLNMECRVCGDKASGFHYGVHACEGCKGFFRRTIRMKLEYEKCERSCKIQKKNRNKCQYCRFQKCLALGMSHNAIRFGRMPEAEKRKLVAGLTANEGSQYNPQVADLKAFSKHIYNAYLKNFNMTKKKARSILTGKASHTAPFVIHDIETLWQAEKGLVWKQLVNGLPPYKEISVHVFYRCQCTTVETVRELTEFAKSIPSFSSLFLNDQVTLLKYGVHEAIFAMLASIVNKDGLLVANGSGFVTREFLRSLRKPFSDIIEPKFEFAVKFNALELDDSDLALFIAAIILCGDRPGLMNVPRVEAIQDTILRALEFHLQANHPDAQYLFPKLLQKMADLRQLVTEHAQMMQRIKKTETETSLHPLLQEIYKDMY

System in the first test: not listed separately
The test can be described thus: qHTS assay to identify small molecule agonists of the peroxisome proliferator-activated receptor delta (PPARd) signaling pathway - cell viability counter screen (AID 743211). Also: nearly all actives have a fitted effect of over 55% in size. Conditions: PPARd-bla HEK293H viability, CellTiter-Glo luminescence, 17 h; series mostly up to 62.6 µM. The gist of the method:
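Following 5 h plating at 37 C and 5% CO2, PPARd UAS-bla HEK293H cells took up test compounds for 17 h. Viability was quantified by luminescence 30 min after CellTiter-Glo addition at room temperature.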
On the technique in general: In qHTS, concentration-response curves come from the screen itself.
For the compound `O=C(O)CNC(=O)CNC(=O)CNC(=O)CSC(=O)c1ccccc1`, the outcome was inactive.

`C=C(C)[C@@H]1CC=C(C)CC1`: the compound was called inactive.

On to `CC(C)CO`, for which the compound was classed as inactive.

For the compound `C=C(C)c1cccc(C(C)(C)N=C=O)c1`, the call was inactive.

As for `COc1cc(OC)nc(O[C@H](C(=O)O)C(OC)(c2ccccc2)c2ccccc2)n1`, the outcome was inactive.

On to `COP(=O)(O)OP(=O)(O)OC`, for which the call was inactive.

Take `O=C=NCC1CCCC(CN=C=O)C1` (centres undefined): the compound was called inactive.

As to `COS(=O)(=O)O`, the result was inactive.

With `CCCC(CC)c1ccccc1` (centres undefined), the call was inactive.

With `Cc1cc(C)c(C(=O)O)c(C)c1`, the call was inactive.

Take `COc1c2occc2c(OC)c2c(=O)cc(C)oc12`: the compound was classed as inactive.

For the compound `N[C@@H](Cc1ccc(O)cc1)C(=O)O`, the activity change, negative = cytotoxicity is 3.38% [at 13.2 µM] (inactive).

Take `CO[C@@]1(NC(=O)Cc2cccs2)C(=O)N2C(C(=O)O)=C(COC(N)=O)CS[C@@H]21`: the compound was classed as inactive.

For the compound `Cc1c(Cl)cccc1Cl`, the call was inactive.

In the case of `CC(C)(C)NC[C@H](O)COc1cccc2c1CCCC2=O`, the compound was called inactive.

`C=C(C)C1CC=C(C)C(=O)C1` (centres undefined): the compound was classed as inactive.

For `O=C1NC(c2ccccc2)(c2ccccc2)C(=O)N1COP(=O)(O)O`, the call was inactive.

Take `CCCCOCC(C)O` (centres undefined): the compound was called inactive.

As to `OC[C@H]1O[C@@H](O[C@@H]2[C@@H](CO)O[C@](O)(CO)[C@H]2O)[C@H](O)[C@@H](O)[C@H]1O`, the outcome was inactive.

Regarding `CC1=NN(c2ccc(S(=O)(=O)O)cc2)C(=O)C1`, the outcome was inactive.

Turning to `C=C(C)[C@@H]1CC=C(C)C(=O)C1`, the compound was classed as inactive.

As for `O=C(Cl)c1ccccc1[N+](=O)[O-]`, the result was inactive.

Regarding `CC(=O)OC(C)=O`, the result was inactive.

As to `CN(C)CCCO[C@@H]1[C@H]2OC(C)(C)O[C@H]2O[C@@H]1C(O)CO` (some centres undefined), the call was inactive.

Consider `CN(C)CC/C=C1/c2ccccc2COc2ccc(CC(=O)O)cc21`, for which the outcome was inactive.

Take `CCCCCC/C=C/C(=O)OC`: the compound was classed as inactive.

As to `Cc1ccc(C(=O)O)cc1[N+](=O)[O-]`, the call was inactive.

As to `CCCCOCCOC(=O)COc1ccc(Cl)cc1Cl`, the result was inactive.

As to `OC1OCCOC1O` (centres undefined), the compound was called inactive.

As to `CC(=O)OCC(=O)Nc1cc(C#N)cc(NC(=O)COC(C)=O)c1Cl`, the compound was classed as inactive.

Another test addresses Peroxisome proliferator-activated receptor delta (Homo sapiens) (UniProt Q03181). The test can be described thus: qHTS assay to identify small molecule agonists of the peroxisome proliferator-activated receptor delta (PPARd) signaling pathway (AID 743212; calls by dose curve). The note with it: HEK293H PPARd-UAS-bla, beta-lactamase FRET ratio, 17 h; series mostly up to 62.6 µM. The gist of the method: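 HEK293H UAS-bla reporter cells, human PPARd system; compounds delivered in DMSO after 5 h plating, then at 37 C. Beta-lactamase FRET read, 2 h RT substrate step.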
As to `[O]=[Mo](=[O])=[O]`, the result was inactive.

Regarding `COC(=O)c1cccc(Cl)c1`, the outcome was inactive.

With `C=CCN1C[C@H](C(=O)N(CCCN(C)C)C(=O)NCC)C[C@@H]2c3cccc4[nH]cc(c34)C[C@H]21`, the outcome was inactive.

With `CC(C)C[C@@H]1[C@H](c2ccccc2)OC(=O)N1CCCN1CCCCCC1`, the outcome was inactive.

Take `CCC(=O)CC`: the outcome was inactive.

For `C/C(=C1\CCOC(=O)S1)N(C=O)Cc1cnc(C)nc1N`, the result was inactive.

Turning to `COc1nc(N)nc2nc[nH]c12`, the result was inactive.

System in a further test: not listed separately
Put plainly: qHTS assay to identify small molecule antagonists of the peroxisome proliferator-activated receptor delta (PPARd) signaling pathway - cell viability counter screen (AID 743213). Also: nearly all actives have a fitted effect of over 50% in size. Conditions: PPARd-bla HEK293H viability, CellTiter-Glo luminescence, 17 h; series mostly up to 62 µM. The gist of the method: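 Same-well viability: cells pre-incubated 5 h, dosed with compound plus 300 nM L165041, kept 17 h at 37 C, FRET substrate 2 h RT, then CellTiter-Glo 30 min RT and luminescence.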
As to `O=C(O)CNC(=O)CNC(=O)CNC(=O)CSC(=O)c1ccccc1`, the result was inactive.

Regarding `C=C(C)[C@@H]1CC=C(C)CC1`, the compound was classed as inactive.

For the compound `[O]=[Mo](=[O])=[O]`, the result was inactive.

For `CC(C)CO`, the outcome was inactive.

With `C=C(C)c1cccc(C(C)(C)N=C=O)c1`, the call was inactive.

Consider `COc1cc(OC)nc(O[C@H](C(=O)O)C(OC)(c2ccccc2)c2ccccc2)n1`, for which the result was inactive.

Consider `COP(=O)(O)OP(=O)(O)OC`, for which the compound was called inactive.

`O=C=NCC1CCCC(CN=C=O)C1` (centres undefined): the outcome was inactive.

As for `COS(=O)(=O)O`, the result was inactive.

For the compound `CCCC(CC)c1ccccc1` (centres undefined), the compound was called inactive.

As for `Cc1cc(C)c(C(=O)O)c(C)c1`, the compound was classed as inactive.

Take `COC(=O)c1cccc(Cl)c1`: the compound was classed as inactive.

Take `N[C@@H](Cc1ccc(O)cc1)C(=O)O`: the viability change, negative = cytotoxic was 14.5% [at 13.7 µM] (inactive).

On to `CO[C@@]1(NC(=O)Cc2cccs2)C(=O)N2C(C(=O)O)=C(COC(N)=O)CS[C@@H]21`, for which the compound was classed as inactive.

Regarding `CC(C)(C)NC[C@H](O)COc1cccc2c1CCCC2=O`, the compound was called inactive.

Regarding `C=C(C)C1CC=C(C)C(=O)C1` (centres undefined), the outcome was inactive.

Regarding `O=C1NC(c2ccccc2)(c2ccccc2)C(=O)N1COP(=O)(O)O`, the call was inactive.

As for `CCCCOCC(C)O` (centres undefined), the compound was classed as inactive.

As to `CC(C)C[C@@H]1[C@H](c2ccccc2)OC(=O)N1CCCN1CCCCCC1`, the outcome was inactive.

With `CCC(=O)CC`, the outcome was inactive.

As to `C/C(=C1\CCOC(=O)S1)N(C=O)Cc1cnc(C)nc1N`, the outcome was inactive.

As to `OC[C@H]1O[C@@H](O[C@@H]2[C@@H](CO)O[C@](O)(CO)[C@H]2O)[C@H](O)[C@@H](O)[C@H]1O`, the outcome was inactive.

Consider `CC1=NN(c2ccc(S(=O)(=O)O)cc2)C(=O)C1`, for which the call was inactive.

As to `C=C(C)[C@@H]1CC=C(C)C(=O)C1`, the compound was called inactive.

For `COc1nc(N)nc2nc[nH]c12`, the outcome was inactive.

`O=C(Cl)c1ccccc1[N+](=O)[O-]`: the outcome was inactive.

On to `CC(=O)OC(C)=O`, for which the result was inactive.

For the compound `CN(C)CCCO[C@@H]1[C@H]2OC(C)(C)O[C@H]2O[C@@H]1C(O)CO` (some centres undefined), the compound was called inactive.

As to `CCCCCC/C=C/C(=O)OC`, the outcome was inactive.

For `CCCCOCCOC(=O)COc1ccc(Cl)cc1Cl`, the outcome was inactive.

Consider `OC1OCCOC1O` (centres undefined), for which the call was inactive.

Another test has as its target Peroxisome proliferator-activated receptor delta (Homo sapiens) (UniProt Q03181). Put plainly: qHTS assay to identify small molecule antagonists of the peroxisome proliferator-activated receptor delta (PPARd) signaling pathway (AID 743215; active = well fitted inhibition curve with a large enough effect in the signal ratio in the repeat runs, not every such curve was filed as active; the % refers to the signal ratio;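 also: cells stimulated with agonist L165041 at 300 nM final during compound exposure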). Conditions: HEK293H PPARd-UAS-bla, beta-lactamase FRET ratio, antagonist, 17 h; series mostly up to 62 µM. The procedure, abridged:
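Read-out is beta-lactamase FRET fluorescence, measured 2 h after substrate addition at room temperature. Beforehand, UAS-bla HEK293H cells carrying the PPARd reporter were exposed to compounds with L165041 at 300 nM final for 17 h at 37 C.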
As to `COC(=O)c1cccc(Cl)c1`, the outcome was inactive.

Consider `C=CCN1C[C@H](C(=O)N(CCCN(C)C)C(=O)NCC)C[C@@H]2c3cccc4[nH]cc(c34)C[C@H]21`, for which the result was inactive.

`CC(C)C[C@@H]1[C@H](c2ccccc2)OC(=O)N1CCCN1CCCCCC1`: the result was inactive.

In the case of `CCC(=O)CC`, the outcome was inactive.

Consider `C/C(=C1\CCOC(=O)S1)N(C=O)Cc1cnc(C)nc1N`, for which the outcome was inactive.

On to `COc1nc(N)nc2nc[nH]c12`, for which the outcome was inactive.
